Bead autofluor: flagged as autofluorescent in microsphere protease counterscreen; compound autofluorescence counterscreen, microsphere flow cytometry; stronger effect = higher value; fluorescence intensity (test concentration not listed); hit rate 3.1% among 360,000; AID 624483; in the data active = fluorescence intensity above about 16000; inconclusive = no clear call, values can overlap the other calls
3CLpro inhibitor: SARS-CoV 3CLpro protease inhibition. inhibition, % at 6 µM. AID 1706. hit rate 0.14% among 290,000. recombinant SARS-CoV 3CLpro, quenched FRET peptide cleavage; in the data active = inhibition above about 12%
Anthrax LF inh2: blocks Bacillus anthracis lethal factor protease; P15917; multiplex microsphere protease cleavage assay, LF; inhibition, % at 10 µM; hit rate 0.12% among 360,000; AID 588501; in the data active = inhibition above about 30%; inconclusive = no clear call, values can overlap the other calls
Target sequence (P15917 whole entry, looked up): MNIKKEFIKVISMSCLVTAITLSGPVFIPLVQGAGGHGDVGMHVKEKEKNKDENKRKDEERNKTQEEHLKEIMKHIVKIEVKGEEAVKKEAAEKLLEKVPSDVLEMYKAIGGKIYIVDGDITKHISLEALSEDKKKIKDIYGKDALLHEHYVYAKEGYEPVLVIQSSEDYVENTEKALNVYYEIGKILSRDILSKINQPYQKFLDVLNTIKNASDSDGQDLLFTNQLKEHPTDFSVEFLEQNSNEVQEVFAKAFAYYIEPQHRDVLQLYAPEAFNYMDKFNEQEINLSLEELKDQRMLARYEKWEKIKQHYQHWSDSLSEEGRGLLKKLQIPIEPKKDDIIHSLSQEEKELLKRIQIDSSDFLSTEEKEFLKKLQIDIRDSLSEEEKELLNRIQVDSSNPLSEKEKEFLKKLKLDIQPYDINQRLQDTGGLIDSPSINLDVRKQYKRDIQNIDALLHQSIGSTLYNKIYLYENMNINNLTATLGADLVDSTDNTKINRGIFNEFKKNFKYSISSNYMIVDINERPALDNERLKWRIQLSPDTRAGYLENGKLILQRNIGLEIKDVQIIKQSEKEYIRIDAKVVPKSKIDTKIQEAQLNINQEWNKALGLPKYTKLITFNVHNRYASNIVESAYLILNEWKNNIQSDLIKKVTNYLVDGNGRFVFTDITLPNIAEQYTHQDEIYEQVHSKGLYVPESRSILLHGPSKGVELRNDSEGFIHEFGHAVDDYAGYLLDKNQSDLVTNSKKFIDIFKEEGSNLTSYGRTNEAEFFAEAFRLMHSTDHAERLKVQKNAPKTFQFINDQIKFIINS
BoNT A protease: inhibitors of Botulinum neurotoxin A light chain protease; multiplex microsphere protease substrate cleavage, flow cytometry; inhibition, % at 10 µM; hit rate 0.17% among 360,000; AID 588499; in the data active = inhibition above about 30%; inconclusive = no clear call, values can overlap the other calls
BoNT F protease: inhibitors of Botulinum neurotoxin F light chain protease | AID 588497 | inhibition, % at 10 µM | hit rate 0.22% among 360,000 | Multiplex microsphere protease cleavage assay, flow cytometry; in the data active = inhibition above about 35%, passing the limit was not always enough; inconclusive = no clear call, values can overlap the other calls
BoNT-A LC CP1: blocks botulinum neurotoxin A light chain protease; shares compounds with BoNT F protease; multiplex microsphere protease assay, flow cytometry; inhibition, % at 10 µM; hit rate 3% among 720; AID 602139; in the data active = inhibition above about 32%
BoNTF LC inh 1: inhibitors of Botulinum neurotoxin F light chain protease | inhibition, % at 10 µM | AID 602140 | multiplex microsphere protease cleavage assay, flow cytometry | shares compounds with BoNT F protease | 720 tested, under 10 active
LF protease CP1: blocks anthrax lethal factor protease. shares compounds with BoNT F protease. multiplex microsphere protease cleavage assay, LF. inhibition, % at 10 µM. 720 tested, under 10 active
Of the large screens only hits and unclear results are named; the others gave an inactive call (follow-up assays come after a bar, where shown). The list is not random: actives were taken first. Their share in the collection is about 3.5%. Unless noted, no rule for the calls is given here.

CCCOC(=O)c1ccc(-c2ccc(C=O)o2)cc1	none
CCCN1CCc2c(sc3nc(SC)n(-c4ccccc4)c(=O)c23)C1	BoNT A protease 33 | BoNT-A LC CP1 inactive | BoNTF LC inh 1 inactive | LF protease CP1 inactive
O=C(NCc1ccccn1)Nc1ccc(F)c(Cl)c1	none
Cn1ccnc1C(O)c1cc(C(C)(C)C)c(O)c(C(C)(C)C)c1 (centres undefined)	Anthrax LF inh2 32 | BoNT-A LC CP1 inactive | BoNTF LC inh 1 inactive | LF protease CP1 inactive
O=C(Oc1ccc2c(c1)OCC2=O)c1ccc(Cl)cc1	BoNT A protease inconclusive, BoNT F protease inconclusive
Nc1nc(O)c(Sc2ccccc2[N+](=O)[O-])c(=O)[nH]1	none
CCC(=O)NCc1ccc2[nH]c(C)cc2c1	none | BoNT-A LC CP1 inactive | BoNTF LC inh 1 inactive | LF protease CP1 inactive
O=S(=O)(Nc1ccccn1)c1cccc(S(=O)(=O)c2ccc(Br)cc2)c1	none
Nc1nc(CN2CCCCCC2)nc(Nc2ccc(F)cc2)n1	none
Nc1ccc(S(=O)(=O)Nc2nccc(/C=C/c3cccc(Br)c3)n2)cc1	BoNT F protease 37 | BoNT-A LC CP1 inactive | BoNTF LC inh 1 inactive | LF protease CP1 inactive
Clc1ccccc1-c1ncc2ccccn12	none | BoNT-A LC CP1 inactive | BoNTF LC inh 1 inactive | LF protease CP1 inactive
Cc1cc2cc(CNC(=O)COc3ccccc3)ccc2n1C	BoNT A protease 69.2 | BoNT-A LC CP1 inactive | BoNTF LC inh 1 inactive | LF protease CP1 inactive
Cc1ccc(OCC2Cn3c(nc4c3c(=O)[nH]c(=O)n4C)O2)cc1C (centres undefined)	Anthrax LF inh2 31 | BoNT-A LC CP1 inactive | BoNTF LC inh 1 inactive | LF protease CP1 inactive
N#Cc1nc(-c2ccccc2F)oc1NCCc1ccccc1	BoNT A protease inconclusive, BoNT F protease 41.9 | BoNT-A LC CP1 inactive | BoNTF LC inh 1 inactive | LF protease CP1 inactive
O=C(Nc1cnn(Cc2ccccc2)c1)c1cc2nc(-c3ccco3)cc(C(F)(F)F)n2n1	none | BoNT-A LC CP1 inactive | BoNTF LC inh 1 inactive | LF protease CP1 inactive
CCOCCSc1nc2c(c(-c3cccs3)c1C#N)CC/C2=C/c1cccs1	Anthrax LF inh2 35.1, BoNT A protease 76.6 | BoNT-A LC CP1 37.3 | BoNTF LC inh 1 inactive | LF protease CP1 inactive
CCC1(C)Cc2c(C#N)c(SC)nc(N3CCOCC3)c2CO1 (centres undefined)	Anthrax LF inh2 32.1, BoNT F protease inconclusive (no result: 3CLpro inhibitor) | BoNT-A LC CP1 inactive | BoNTF LC inh 1 inactive | LF protease CP1 inactive
Cc1ccccc1Cn1nc(C)c(NC(=O)c2cc3nc(-c4ccco4)cc(C(F)(F)F)n3n2)c1C	none | BoNT-A LC CP1 inactive | BoNTF LC inh 1 inactive | LF protease CP1 inactive
CC(=O)NCc1ccc2[nH]c(C)cc2c1	none | BoNT-A LC CP1 inactive | BoNTF LC inh 1 inactive | LF protease CP1 inactive
NC(=O)c1ccc(Br)c(S(=O)(=O)N2CCCCC2)c1	BoNT A protease 35, BoNT F protease 42 | BoNT-A LC CP1 inactive | BoNTF LC inh 1 inactive | LF protease CP1 inactive
CCN(C#N)c1nc(NC(C)C)nc(NC(C)C)n1	none
O=C(c1cc([N+](=O)[O-])[nH]n1)N1CCSCC1	BoNT F protease 36.2 | BoNT-A LC CP1 inactive | BoNTF LC inh 1 inactive | LF protease CP1 inactive
COc1cc2nc(/C=C/c3ccc(N(C)C)cc3)sc2cc1SC	BoNT A protease 39.4 | BoNT-A LC CP1 inactive | BoNTF LC inh 1 inactive | LF protease CP1 inactive
COc1ccc(NC(=O)C2=NN(C3CCS(=O)(=O)C3)C(=O)CC2)cn1 (centres undefined)	none
CC(C)c1ccc(S(=O)(=O)/N=C2/C=CC(=O)c3ccccc32)cc1	none (no result: Bead autofluor, Anthrax LF inh2, BoNT A protease, BoNT F protease)
CC(C)NC(=O)c1c(O)c2ccccc2[nH]c1=O	none
CC1=C(C(=O)OC(C)C)C(c2cccc(F)c2)n2ncnc2N1 (centres undefined)	none
Oc1ccccc1-c1nnc(-c2ccc(C(F)(F)F)cc2)o1	BoNT F protease 35.2 | BoNT-A LC CP1 inactive | BoNTF LC inh 1 inactive | LF protease CP1 inactive
CCOC(=O)CSc1nc2sc3c(c2c(=O)n1-c1ccc(OCC)cc1)CCN(C)C3	BoNT A protease 53 | BoNT-A LC CP1 inactive | BoNTF LC inh 1 inactive | LF protease CP1 inactive
Cc1cc2cc(CNC(=O)NC3CCCCC3)ccc2[nH]1	BoNT A protease 37 | BoNT-A LC CP1 inactive | BoNTF LC inh 1 inactive | LF protease CP1 inactive
CCOC(=O)C1CCN(C(=O)c2ccc(N3CCOCC3)c([N+](=O)[O-])c2)CC1	none (no result: 3CLpro inhibitor)
COc1ccc(-c2ncc3ccccn23)cc1OC	none | BoNT-A LC CP1 inactive | BoNTF LC inh 1 inactive | LF protease CP1 inactive
COc1ccc(-c2oc(=O)n(C)c2-c2ccc(OC)cc2)cc1	BoNT F protease 90.4 | BoNT-A LC CP1 inactive | BoNTF LC inh 1 inactive | LF protease CP1 inactive
O=C(Nc1ccc(S(=O)(=O)N2CCCC2)cc1)C1CC(=O)N(c2ccc(F)cc2)C1 (centres undefined)	none
CC1(C)Cc2c(C#N)c(SCC(=O)c3ccccc3)nc(N3CCOCC3)c2CS1	BoNT F protease 36.8 | BoNT-A LC CP1 inactive | BoNTF LC inh 1 inactive | LF protease CP1 inactive
CCc1ccc(-c2cc(C(F)(F)F)n3nc(C(=O)Nc4c(C)nn(Cc5ccc(F)cc5)c4C)cc3n2)s1	BoNT A protease 32.7 | BoNT-A LC CP1 inactive | BoNTF LC inh 1 inactive | LF protease CP1 inactive
c1ccc(Sc2ncnc3c2oc2ccccc23)nc1	none
O=C(Nc1cnn(Cc2ccc(Cl)cc2Cl)c1)c1cc(-c2cccs2)on1	none
Cc1cc(C)c(C)c(S(=O)(=O)NCc2ccco2)c1C	none (no result: Bead autofluor, Anthrax LF inh2, BoNT A protease, BoNT F protease)
CCOC(=O)c1[nH]c(C)c(C(=O)O)c1C	none (no result: Bead autofluor, Anthrax LF inh2, BoNT A protease, BoNT F protease)
O=C(CCCc1nc(-c2ccc(Cl)cc2)no1)N1CCOCC1	none
Cn1nc(CC(=O)NC2CCCCCC2)c2ccccc2c1=O	none
Cc1cc2cc(CNC(=O)c3ccco3)ccc2n1C	none (no result: 3CLpro inhibitor)
Clc1cccc(Cl)c1-c1noc(CN2CCOCC2)n1	Anthrax LF inh2 36, BoNT A protease inconclusive, BoNT F protease inconclusive | BoNT-A LC CP1 inactive | BoNTF LC inh 1 inactive | LF protease CP1 inactive
COc1cc(/C=N/NC(=O)c2ccc(C)nc2)cc([N+](=O)[O-])c1O	none
COc1ccc(NC(=O)N2CCC3(CC2)OCCO3)cc1	none
O=C(NN=Cc1c(O)ccc2ccccc12)c1ccc2c(c1)OCO2	none (no result: 3CLpro inhibitor)
CCOC(=O)N1CCN(C(=O)c2ccc(C)c(S(=O)(=O)Nc3ccccc3)c2)CC1	BoNT F protease 34.5 | BoNT-A LC CP1 inactive | BoNTF LC inh 1 inactive | LF protease CP1 inactive
Nc1c(C(=O)NC2CCCC2)c2nc3ccccc3nc2n1CC1CCCO1 (centres undefined)	BoNT A protease 31 | BoNT-A LC CP1 inactive | BoNTF LC inh 1 inactive | LF protease CP1 inactive
Cc1cc2cc(CNC(=O)c3ccc4c(c3)OCO4)ccc2n1C	BoNT A protease 64.7 | BoNT-A LC CP1 inactive | BoNTF LC inh 1 inactive | LF protease CP1 inactive
COc1ccc(NC(=O)c2sc(NC(=O)COc3ccccc3)nc2C)cc1	none
CCc1c(C)nc2ncnn2c1Nc1ccc(C(C)=O)cc1	none
Cc1cc(-c2cccs2)c2c(N)c(C(=O)c3ccc4c(c3)OCO4)sc2n1	BoNT A protease 55.5 | BoNT-A LC CP1 inactive | BoNTF LC inh 1 inactive | LF protease CP1 inactive
